ssDAF-12 act: activates DAF-12 receptor from parasite S. stercoralis; HEK293 ssDAF-12/GRIP1 lit1-tk-luc reporter, luminescence; % of 3 µM dafachronic acid response; activation, % at 6.8 µM; hit rate 1% among 370,000;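 active means activation above the mean over all tested compounds plus 3 SD, cut at about 0.9% in these data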
DAX1 inh-1: DAX1 (NR0B1) inhibition, primary screen. HEK293T StAR-luciferase reporter, SF-1/DAX-1 repression relief. inhibition, % at 6.8 µM. hit rate 1.1% among 370,000. AID 652010;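 active means inhibition above the mean over all tested compounds plus 3 SD, cut at about 3.6% in these data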;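 further: higher inhibition means more luminescence from relief of DAX-1 repression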
DAX1 inh-2: inhibitors of human orphan nuclear receptor DAX1 (NR0B1); P51843; HEK293 Gal4-DAX1 luciferase reporter, luminescence; inhibition, % at 6.75 µM; hit rate 0.99% among 340,000;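 active means inhibition above the mean over all tested compounds plus 3 SD, cut at about 4.2% in these data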;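 further: inhibition shows as a rise in luminescence from relieved DAX1 repression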
Target sequence (P51843 207-470 limits assumed): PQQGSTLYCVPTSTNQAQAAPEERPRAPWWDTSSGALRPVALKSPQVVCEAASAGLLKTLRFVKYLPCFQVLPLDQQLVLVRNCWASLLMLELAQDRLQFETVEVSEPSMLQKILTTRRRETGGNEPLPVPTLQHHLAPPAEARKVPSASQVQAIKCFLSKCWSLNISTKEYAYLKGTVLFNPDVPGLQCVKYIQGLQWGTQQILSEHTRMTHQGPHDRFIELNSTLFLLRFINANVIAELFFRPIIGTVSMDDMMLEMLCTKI
hcDAF-12 act: H. contortus DAF-12 activation, primary screen. HEK293 hcDAF-12 lit1-tk-luc reporter, luminescence; 0% DMSO, 100% Δ7-dafachronic acid. activation, % at 6.8 µM. hit rate 1.4% among 370,000;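 active means activation above the mean of all tested compounds plus 3 SD, cut at about 5.5% in these data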
hgDAF-12 ag: activates the H. glycines DAF-12 receptor ligand-binding domain. HEK293 GAL4-hgDAF12 UAS-luciferase reporter, agonist luminescence; normalized to butyrate control. activation, % at 6.8 µM. hit rate 1.8% among 370,000;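 active means activation above a cutoff set at the mean of all screened compounds plus 3 SD, cut at about 10% in these data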
Each line names hits and unclear results; the compound was inactive in the other large screens. Only some compounds are listed: those with a hit (about 4.1% of all), similar ones and a draw of the others.

O=C(NCC1(c2ccccc2)CCOCC1)c1ccc(Br)o1	none
CCC(C)[C@H](NC(=O)[C@H](Cc1ccccc1)NC(=O)OC(C)(C)C)C(=O)NCc1ccccc1Br (some centres undefined)	none (no result: DAX1 inh-2)
N#Cc1ccccc1NC(=O)c1cc(=O)c2ccccc2o1	hgDAF-12 ag 11
CN1CCN(c2ccc(Cl)cc2NC(=O)/C=C/c2ccc(F)cc2)CC1	DAX1 inh-2 5.7
O=C(/C=C/c1ccc([N+](=O)[O-])cc1)c1cccs1	none
O=C(O)c1cccc(-n2cc(-c3cccc(C(F)(F)F)c3)cn2)c1	hgDAF-12 ag 12.6
COc1c(OC(C)=O)ccc(/C=C/c2ccc3cccc(OC)c3n2)c1[N+](=O)[O-]	none
COC(=O)c1ccc2nc(-c3ccccc3)c(Cc3ccc(C)cc3)n2c1	ssDAF-12 act 0.9 (no result: DAX1 inh-2)
COC(=O)[C@]12C[C@H](CC(=O)NCCCN3CCCC3=O)C(=O)N(Cc3ccccc3)C1=C[C@H](C(C)C)O[C@@H]2C1CC1	none (no result: DAX1 inh-2)
C/C(=N\NC(=O)c1ccccc1F)c1ccc2c(c1)Nc1ccccc1S2	hgDAF-12 ag 11
CCCCNC(=O)C[C@H]1C[C@@]2(C(=O)OC)C(=C[C@H](C(C)C)O[C@@H]2C2CC2)N(Cc2ccc(Cl)cc2Cl)C1=O	none (no result: DAX1 inh-2)
O=[N+]([O-])c1ccc(-c2nc3ccc([N+](=O)[O-])cc3[nH]2)cc1	none
c1ccc(CN=C2NN=C(c3cc4ccccc4o3)CS2)cc1	none
COc1ccccc1NS(=O)(=O)c1cccc(C(=O)NCC2(N3CCCCC3)CCCCC2)c1	DAX1 inh-1 4.0
Cc1ccc(CCNC(=O)C2CCC(=O)N(Cc3ccccc3F)C2)o1 (centres undefined)	DAX1 inh-1 4.1
O=C(N/N=C/c1sc(=O)[nH]c1-[n+]1ccccc1)c1ccccc1[O-]	none
C=CCN1C(=O)[C@H](CC(=O)NCc2cccs2)[C@@]2(C(=O)OCC)CCCC=C12	none (no result: DAX1 inh-2)
C/C(=N\NC(=O)c1c(Cl)cnn1C)c1ccc(NC(=O)c2ccc(Br)o2)cc1	DAX1 inh-1 6.3
CCOc1ccc(C2CC(c3cccc(OC)c3)Nc3nc(N)nn32)cc1 (centres undefined)	DAX1 inh-2 4.7
CC(=O)N/N=C\c1ccccc1OC/C=C/c1ccccc1	none
Cn1cc(Br)c(C(=O)Nc2nccs2)n1	hcDAF-12 act 5.6
COc1ccc(-n2c(SCC(=O)N3CCCC3)nnc2-c2ccncc2)cc1	none (no result: DAX1 inh-2)
COc1ccccc1C(=O)N1CCC2CCN(C(=O)OC(C)(C)C)C2C1 (centres undefined)	none (no result: DAX1 inh-2)
C/C=C/c1ccc(OCC(=O)OCc2csc(CC(=O)Nc3ccccc3C)n2)c(OC)c1	DAX1 inh-2 5.9
O=C(CN1CCN(Cc2ccccc2Cl)C1=O)NCc1cccnc1	DAX1 inh-2 6.0
C=CCN(C)C(C#CCCCC)c1ccccc1 (centres undefined)	none (no result: DAX1 inh-1, DAX1 inh-2)
CC(C)NC(=O)/C(C#N)=C/c1ccc(N(C)C)o1	DAX1 inh-2 5.0
NC(=O)[C@@H]1CCCN1C(=O)[C@H]1O[C@@H](n2ccc(N)nc2=O)[C@H](O)[C@@H]1O	none (no result: DAX1 inh-2)
CC(Sc1ccccn1)C(=O)NC1CCCC1 (centres undefined)	DAX1 inh-1 4.4
O=C(NCc1ccccc1)[C@@H]1CCCN1C(=O)[C@H]1CCCN1C(=O)c1ccccc1	none (no result: DAX1 inh-2)
O=c1c2cc3cccnc3nc2ncn1CCc1c[nH]c2ccccc12	none (no result: DAX1 inh-2)
COC(=O)c1cc(S(=O)(=O)NCc2cccc(OC)c2)cn1C	DAX1 inh-2 5.3
C=CCN(C(=O)[C@@H](CCCC)[C@@H](O)c1ccc(C(C)=O)cc1)c1ccccc1	none (no result: DAX1 inh-2)
Cc1cc(N2CCNC[C@@H]2C)ccc1N1C[C@@H](C)O[C@@H](C)C1	none (no result: DAX1 inh-2)
CCCC[C@H]1C2CC(OC(=O)Nc3ccccc3)C(C2)[C@H]2CCCCN21 (some centres undefined)	none (no result: DAX1 inh-2)
CC1(C)CC2(CC(C)(C)N1)OC(=O)N1CCc3ccccc3C12C (centres undefined)	DAX1 inh-2 4.2
CN(C)S(=O)(=O)c1cccc(C(=O)NCCNC(=O)c2cccc(S(=O)(=O)N(C)C)c2)c1	none
Cc1ccc(C(=O)Nc2nc3ccc(S(C)(=O)=O)cc3s2)s1	none
CCn1cnc2cc(NCc3cccs3)ccc21	none
COc1ccc(Cc2c(-c3ccc(F)cc3)nc3cc(C)c(Br)c(C)n23)c(C)c1	ssDAF-12 act 2.2, hcDAF-12 act 5.7 (no result: DAX1 inh-2)
COc1cccc(NC(=S)N(CCCN2CCCC2)Cc2cccn2Cc2ccc(Cl)cc2)c1	DAX1 inh-2 4.4 (no result: ssDAF-12 act, DAX1 inh-1, hcDAF-12 act, hgDAF-12 ag)
CCc1cc2c(=O)c(-c3nc4ccccc4[nH]3)coc2c(CN2CCCCC2C)c1O (centres undefined)	DAX1 inh-2 4.6
O=C(Cc1ccccc1)Nc1nc2ccccc2[nH]1	none
CC1=C(C(=O)OC(C)C)C(c2c[nH]c3ccccc23)n2ncnc2N1 (centres undefined)	hcDAF-12 act 5.7
Cn1c(C(=O)N[C@@H](C(=O)O)c2ccccc2)cc2cc(Cl)ccc21	hcDAF-12 act 5.9
Cc1[nH]c2ccccc2c1/C=N/NC(=O)CCC(=O)Nc1ccccc1	none
Cc1ccc(NC(=O)CCCCCNS(=O)(=O)c2ccc(C)cc2)cc1	ssDAF-12 act 1.1
NC(=O)CSc1nnc(Cn2cnc3ccccc32)o1	DAX1 inh-2 4.2
COc1ccccc1Nc1nc(-c2c(C)[nH]c3ccccc23)cs1	ssDAF-12 act 1.3
Cc1nc2sc(-c3ccccc3)cc2c(=O)n1-n1cccc1	hgDAF-12 ag 11
COC(=O)[C@]1(C)CN(C(=O)OC(C)(C)C)C2=C1C(=O)C[C@@](C)(C(=O)OC(C)(C)C)C2	none (no result: DAX1 inh-2)
O=C(Cn1ncc(N2CCOCC2)c(Br)c1=O)c1ccc(Cl)cc1	none
CCN(CC)C(=S)Nc1c(C)n(C)n(-c2ccccc2)c1=O	DAX1 inh-2 4.5
Cc1nc(-c2ccc(NC(=O)c3ccccc3Br)cc2)cs1	hgDAF-12 ag 21
O=C(CCNC(=O)N1CC(=O)Nc2ccccc21)Nc1cccc(Cl)c1	none
CCOc1ccc(CCNC(=O)c2ccccn2)cc1OCC	none (no result: DAX1 inh-1, DAX1 inh-2)
CCc1ccc(Nc2nc(C)cc(C)n2)cc1	hgDAF-12 ag 11
Cc1ccc(S(=O)(=O)c2nc(-c3ccccc3)oc2NCCCN2CCOCC2)cc1	hgDAF-12 ag 11.4
C[C@H]1CN(S(=O)(=O)C(C)(C)C)[C@@H](CCO)/C1=C\c1ccccc1	none (no result: DAX1 inh-2)
Cc1cc(C)cc(C(=O)OCCCN(C)C2CN(Cc3cn(Cc4cccc(F)c4)nn3)S(=O)(=O)C2)c1 (centres undefined)	none (no result: DAX1 inh-2)
CC1CC(C)CN(C(=O)CSc2nnc(-c3ccco3)o2)C1 (centres undefined)	DAX1 inh-2 4.8
COc1cccc(C(=O)Nc2cccc(NC(=O)c3cccs3)c2)c1	none
FC(F)Oc1ccc(NC(=S)N2CCc3ccccc32)cc1	ssDAF-12 act 1.4
COC(=O)[C@]12C[C@H](CC(=O)NCc3cccc4ccccc34)C(=O)N(Cc3ccc(Cl)cc3Cl)C1=C[C@H](C(C)C)O[C@@H]2C1CC1	none (no result: DAX1 inh-2)
